# ST2 IL33 inh: inhibitors of human ST2 (IL1RL1) binding to IL-33, primary screen, biochemical, AlphaLISA; Interleukin-1 receptor-like 1 (Homo sapiens), Q01638; AlphaLISA ST2-Fc/biotin-IL-33 interaction, 1 h; inhibition, % for hits at 17 µM; hit rate 2.3% among 78,000; in the data active = inhibition above about 30%
# Target sequence (Q01638 whole entry, looked up): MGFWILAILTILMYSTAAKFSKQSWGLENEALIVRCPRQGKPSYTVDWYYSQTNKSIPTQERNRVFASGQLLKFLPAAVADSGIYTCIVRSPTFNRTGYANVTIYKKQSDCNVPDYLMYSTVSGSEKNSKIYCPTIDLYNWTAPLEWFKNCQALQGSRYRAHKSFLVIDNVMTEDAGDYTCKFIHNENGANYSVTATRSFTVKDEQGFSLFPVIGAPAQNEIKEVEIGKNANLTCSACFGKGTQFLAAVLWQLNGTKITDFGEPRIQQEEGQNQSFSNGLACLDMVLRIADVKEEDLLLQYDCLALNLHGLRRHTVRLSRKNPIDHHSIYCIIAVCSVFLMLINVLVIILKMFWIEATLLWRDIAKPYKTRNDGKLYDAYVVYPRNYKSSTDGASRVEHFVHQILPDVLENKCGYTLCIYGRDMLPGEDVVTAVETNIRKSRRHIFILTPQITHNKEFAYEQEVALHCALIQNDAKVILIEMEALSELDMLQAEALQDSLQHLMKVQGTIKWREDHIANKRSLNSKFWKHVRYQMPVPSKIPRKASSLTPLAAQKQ
# Active calls of the source: *; i = inactive; ! = not confirmed by another sample. The entries come from a sample that favours hits as a whole.
SMILES,ST2 IL33 inh
CCc1c(-c2ccccc2)nc2ccccc2c1C(=O)N1CCOCC1,i
O=C(CC(=O)c1ccc([N+](=O)[O-])cc1)c1ccccc1,i
c1ccc(-c2noc(CN3CCN(Cc4ccc5c(c4)OCO5)CC3)n2)cc1,i
CCNc1ccc(Br)cc1-c1nc2ccccc2n(CC)c1=O,77.0%*
Cc1nc(SCc2ccc(Cl)cc2)nc2ccccc12,i
CC1CCN(CCN2CCn3c2nc2ccccc23)CC1,i
CC(=O)N(CN1C(=O)c2ccccc2C1=O)c1cc(C)ccc1C,i
O=C1C(=Cc2ccc(Br)o2)C(=O)c2ccccc21,52.0%*
NC(=O)c1ccnc(-c2ccc(F)cc2Cl)c1,i
CCCOC(=O)c1ccc(NS(C)(=O)=O)cc1,i
COC(=O)c1sc2ccccc2c1NC(C)=O,i
O=C1Nc2ccccc2/C1=C/C(=O)c1ccc(Cl)cc1,32.0%*
O=C(NC1CCCCCCC1)c1ccc2c(c1)ncn2C1CCCC1,i
CC(C)(C)NCc1ccc([N+](=O)[O-])cc1,i
Cc1cccc(C2=N/C(=C\c3ccc(C)o3)C(=O)O2)c1,53.0%*
CCN(CC)CCNc1c2c(c(C#N)c3nc4ccccc4n13)CCC2,i
COc1ccc(CN2C[C@H](O)C[C@H]2c2nc(-c3ccc(OC(F)(F)F)cc3)no2)cc1,31.0%*
CCOC(=O)c1[nH]c2ccc(OC)cc2c1NC(=O)CNCc1ccccc1,i
O=C1/C(=C\c2cccc([N+](=O)[O-])c2)N=C2CCCCCN12,36.0%*
Cc1c(N=Cc2cc([N+](=O)[O-])ccc2N2CCCCC2)c(=O)n(-c2ccccc2)n1C,44.0%*
Cn1cnnc1SCC(=O)N1CCCC(CO)(Cc2ccc(F)cc2)C1 (stereo not drawn),i
COc1ccc2nc3sc(C(=O)NCCN(C)C)cc3cc2c1,i
O=C(O)Cn1nnc(-c2ccc(F)cc2)n1,i
O=[N+]([O-])c1ccc(O)c(C=Nc2ccc3oc(Cc4ccccc4)nc3c2)c1,48.0%*
CC1CCN([C@@H]2[C@H](O)[C@H](CO)O[C@@H]2CNC(=O)c2ccccc2)CC1,i
SMILES,ST2 IL33 inh
CS(=O)CCC(C(=O)O)N1C(=O)c2ccccc2C1=O (stereo not drawn),38.0%*!
C=C1CC[C@@H]2C(C)(C)[C@H](O)CC[C@@]2(C)[C@@H]1COc1ccc2ccc(=O)oc2c1,i
Cc1ccc(Nc2cc(C)nc(Nc3ccc(NC(=O)CC4CCCC4)cc3)n2)cc1,31.0%*
COc1cc(OC)cc(C(=O)Nc2cc(C)c3c(=O)oc4ccccc4c3n2)c1,i
COc1ccc(CCC(=O)NCCc2cccc(Cl)c2)cc1,i
COc1ccccc1NC1=CC(=NS(=O)(=O)c2cccs2)c2ccccc2C1=O,90.0%*
Cc1cccc(-c2nc3cc([N+](=O)[O-])ccc3o2)c1,i
O=C(CCN1C(=O)c2cccc([N+](=O)[O-])c2C1=O)Nc1ccc(F)cc1,i
COc1ccc(-n2c(CCN)n[nH]c2=O)cc1OC,i
CC(C)CCN1C(=O)c2ccccc2C1C(=O)NC1CCCCC1 (stereo not drawn),i
Cn1c(C(=O)N2CCc3c(nc(N)[nH]c3=O)C2)cc2ccccc21,i
COc1cc(-c2[nH]nc3c2C(c2ccncc2)C(C#N)=C(N)O3)cc(OC)c1OC (stereo not drawn),i
CC(C)NC(=O)CNC(=O)c1cccs1,i
CCOC(=O)c1c[nH]c2c(F)cccc2c1=O,i
c1cncc(OCCCNc2nc(-c3ccncc3)nc3c2CCNC3)c1,i
CC(C)=CC(=O)N1CCCN(C)C2(CCN(C)CC2)C1,i
CCCCC(=O)Nc1ccc(NC(=O)CC2C=CS(=O)(=O)C2)cc1 (stereo not drawn),i
CCN(CC)C(=O)c1ccccc1Br,i
Cc1ccc(-c2noc([C@@H]3C[C@H](NC(=O)CC(C)(C)C)CN3C)n2)cc1,i
CCn1ncc(C(=O)NCc2noc(-c3c(F)cccc3F)n2)c1C,i
O=C(Oc1ccc2c3c(c(=O)oc2c1)CCCC3)c1ccccc1,i
CC(C)C(C(=O)Nc1cccc(C(F)(F)F)c1)N1C(=O)c2ccccc2C1=O (stereo not drawn),i
O=C(Cc1ccccc1)Nc1cccc(C(=O)O)c1,i
Cc1ccc(Nc2cc(C)nc(N3CCN(S(=O)(=O)c4ccccc4F)CC3)n2)cc1,i
Clc1ccccc1CN1CCc2c([nH]c3ccccc23)C1,i
SMILES,ST2 IL33 inh
CC1CCN(C(=O)Nc2ccccc2C(F)(F)F)CC1,i
Cc1cc2c(c(=O)o1)C1(C(=O)Nc3ccc(Br)cc31)C(C#N)=C(N)O2 (stereo not drawn),i
Cc1nnsc1CNc1nc(-c2cccnc2)nc2c1cnn2C,i
COc1ccc(C2C(C(=O)Nc3cccc(OC)c3)c3cc(OC)c(OC)cc3C(=O)N2C)cc1 (stereo not drawn),i
CN1C(=O)Cc2cc(S(=O)(=O)CCC(=O)N3CCN(c4cccc(C(F)(F)F)c4)CC3)ccc21,i
CCN(CC)c1ccc(NC(=O)Cc2ccccc2)cc1,36.0%*
Cc1ccc(-n2nc3c(c2NC(=O)C2CCCCC2)CSC3)cc1,i
COc1ccc(CCNc2oc(COc3ccc(Cl)cc3)nc2C#N)cc1,38.0%*
COc1ccc(OCC(=O)Nc2ccc(C)c(OCc3cc(=O)n4ccc(C)cc4n3)c2)cc1,i
CCCCOC(=O)Nc1ccccc1C(=O)N1CCCCC1,i
CC1=NN(c2ccccc2)C(=O)/C1=C/c1ccc(O)c(Cl)c1,i
c1ccc(C2(c3ccccc3)OC(c3cccnc3)Nc3ccccc32)cc1 (stereo not drawn),35.0%*
COc1ccc2nc3c(nc2c1)C(=O)c1ccccc1-3,32.0%*
COc1ccc(OC)c(-c2cc(C(=O)Nc3sc4c(c3C(N)=O)CCC(C)C4)no2)c1 (stereo not drawn),i
CN(C(=O)c1cccs1)c1ccccc1C(=O)N[C@@H]1C[C@@H](CO)N(C)C1,i
Oc1oc(-c2ccc(Cl)cc2)nc1C=Nc1ccc(Br)cc1,i
C=CCN(Cc1ccccn1)C(=O)CCn1c(C)cc(C)nc1=O,i
COc1ccc(NC(=O)CN2C(=O)C(=O)c3ccccc32)c(OC)c1,i
CCN1C(=O)N(CCc2ccccc2)C2(CCN(Cc3cccc(OC)c3OC)CC2)C1=O,i
COc1cc(CN2CCN(c3ccccc3F)CC2)cc([N+](=O)[O-])c1O,i
CN(C)S(=O)(=O)c1ccc(C(=O)Nc2c3c(nn2-c2cccc(Cl)c2)CS(=O)C3)cc1 (stereo not drawn),i
Cc1c(CCCN)c2ccccc2n1-c1ccccc1,34.0%*
Cc1ccn2cc(-c3ccc(Cl)cc3)cc2c1,i
